The values below come from PubChem BioAssay.

Test [1] relates to PRMT1 (protein arginine N-methyltransferase 1). Put plainly: small molecules binding arginine methyltransferase PRMT1 – biochemical, small-molecule microarray, 635 nm fluorescence, primary screen (AID 1088).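 Further: binding of Prmt1 protein to compounds spotted on small-molecule microarray slides.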 To be noted: higher = more signal.
Test [2] is described as follows: growth effects on S. cerevisiae YJM789 – YJM789 clinical isolate, OD600, 24 h, basal, primary screen (AID 1089).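 Further: growth of clinical yeast isolate S. cerevisiae YJM 789 seeded 1000 cells per well; test concentration not given here.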 As to conditions: higher = more signal, called active from +8 up or from −8 down.
Test [3] can be described thus: S. pombe growth modifiers, basal conditions – strain 972, OD600, 24 h, no modulator, primary screen (AID 1090).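 Further: basal condition with compound alone and no growth modifier present; test concentration not given here.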 As to conditions: S. pombe 972 growth, higher = more signal, called active from +8 up or from −8 down.
A short description of test [4]: budding yeast growth modifiers under rapamycin – strain BY4716, OD600, 96 h, primary screen (AID 1091). Further: test concentration not given here. As to conditions: S. cerevisiae BY4716 + rapamycin, higher = more signal, called active from +8 up or from −8 down.
The target of test [5] is Torsin-1A-interacting protein 2 (Homo sapiens) (UniProt Q8NFQ8). Kind of test: small molecules binding lysate-expressed LULL1 – cell lysate, human LULL1 lysate, 635/667 nm fluorescence, primary screen (AID 1092).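 Further: probe is lysate of COS7 cells overexpressing human LULL1; score merges per-feature 667 nm fluorescence with signal-to-noise.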 To be noted: small-molecule microarray, hLULL1 lysate binding, 635 nm fluorescence; higher = more signal.
Torsin-1A-interacting protein 2 (Homo sapiens), sequence (Q8NFQ8 whole entry, looked up): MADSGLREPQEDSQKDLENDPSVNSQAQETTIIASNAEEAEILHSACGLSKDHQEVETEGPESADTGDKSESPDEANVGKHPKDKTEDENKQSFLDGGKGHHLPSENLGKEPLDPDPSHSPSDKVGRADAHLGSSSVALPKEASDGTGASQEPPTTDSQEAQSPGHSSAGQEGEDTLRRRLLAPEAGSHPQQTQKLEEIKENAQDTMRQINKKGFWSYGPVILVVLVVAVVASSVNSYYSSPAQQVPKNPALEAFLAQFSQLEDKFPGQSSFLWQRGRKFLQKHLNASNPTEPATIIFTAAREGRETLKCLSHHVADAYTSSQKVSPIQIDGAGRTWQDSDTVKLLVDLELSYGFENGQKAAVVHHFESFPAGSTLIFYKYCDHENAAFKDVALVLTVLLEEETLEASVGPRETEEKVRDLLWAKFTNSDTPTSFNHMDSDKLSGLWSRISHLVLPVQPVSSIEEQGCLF
The nature of test [6]: optical density change of DRC41 E. coli – strain DRC41, OD650, 24 h, E. coli filamentation project, primary screen (AID 1093).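 Further: MC1000 strain lacking acrAB efflux and sulA so SOS filamentation is blocked; test concentration not given here.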 As to conditions: E. coli DRC41 growth, higher = more signal, called active from +8 up or from −8 down.
A short description of test [7]: probe aLefty2 binding to arrayed compounds – biochemical, biotinylated probe, 635/667 nm fluorescence, primary screen (AID 1094).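 Further: score merges spot fluorescence near 667 nm with spot signal-to-noise ratio.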 As to conditions: small-molecule microarray, higher = more signal.
Test [8] concerns Noggin (protein binding on small-molecule microarray). Put plainly: small molecules binding Noggin protein – biochemical, 635/667 nm fluorescence, primary screen (AID 1095).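 Further: score merges 667 nm feature fluorescence with signal to noise over triplicate slides.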 As to conditions: 635 nm fluorescence, higher = more signal.
Test [9] deals with Neurogenic locus notch homolog protein 3 (Homo sapiens) (UniProt Q9UM47). Kind of test: small molecules binding NOTCH3 protein – biochemical, 635/667 nm fluorescence, primary screen (AID 1096). As to conditions: small-molecule microarray, 635 nm fluorescence, higher = more signal.
Neurogenic locus notch homolog protein 3 (Homo sapiens), sequence (Q9UM47 whole entry, looked up): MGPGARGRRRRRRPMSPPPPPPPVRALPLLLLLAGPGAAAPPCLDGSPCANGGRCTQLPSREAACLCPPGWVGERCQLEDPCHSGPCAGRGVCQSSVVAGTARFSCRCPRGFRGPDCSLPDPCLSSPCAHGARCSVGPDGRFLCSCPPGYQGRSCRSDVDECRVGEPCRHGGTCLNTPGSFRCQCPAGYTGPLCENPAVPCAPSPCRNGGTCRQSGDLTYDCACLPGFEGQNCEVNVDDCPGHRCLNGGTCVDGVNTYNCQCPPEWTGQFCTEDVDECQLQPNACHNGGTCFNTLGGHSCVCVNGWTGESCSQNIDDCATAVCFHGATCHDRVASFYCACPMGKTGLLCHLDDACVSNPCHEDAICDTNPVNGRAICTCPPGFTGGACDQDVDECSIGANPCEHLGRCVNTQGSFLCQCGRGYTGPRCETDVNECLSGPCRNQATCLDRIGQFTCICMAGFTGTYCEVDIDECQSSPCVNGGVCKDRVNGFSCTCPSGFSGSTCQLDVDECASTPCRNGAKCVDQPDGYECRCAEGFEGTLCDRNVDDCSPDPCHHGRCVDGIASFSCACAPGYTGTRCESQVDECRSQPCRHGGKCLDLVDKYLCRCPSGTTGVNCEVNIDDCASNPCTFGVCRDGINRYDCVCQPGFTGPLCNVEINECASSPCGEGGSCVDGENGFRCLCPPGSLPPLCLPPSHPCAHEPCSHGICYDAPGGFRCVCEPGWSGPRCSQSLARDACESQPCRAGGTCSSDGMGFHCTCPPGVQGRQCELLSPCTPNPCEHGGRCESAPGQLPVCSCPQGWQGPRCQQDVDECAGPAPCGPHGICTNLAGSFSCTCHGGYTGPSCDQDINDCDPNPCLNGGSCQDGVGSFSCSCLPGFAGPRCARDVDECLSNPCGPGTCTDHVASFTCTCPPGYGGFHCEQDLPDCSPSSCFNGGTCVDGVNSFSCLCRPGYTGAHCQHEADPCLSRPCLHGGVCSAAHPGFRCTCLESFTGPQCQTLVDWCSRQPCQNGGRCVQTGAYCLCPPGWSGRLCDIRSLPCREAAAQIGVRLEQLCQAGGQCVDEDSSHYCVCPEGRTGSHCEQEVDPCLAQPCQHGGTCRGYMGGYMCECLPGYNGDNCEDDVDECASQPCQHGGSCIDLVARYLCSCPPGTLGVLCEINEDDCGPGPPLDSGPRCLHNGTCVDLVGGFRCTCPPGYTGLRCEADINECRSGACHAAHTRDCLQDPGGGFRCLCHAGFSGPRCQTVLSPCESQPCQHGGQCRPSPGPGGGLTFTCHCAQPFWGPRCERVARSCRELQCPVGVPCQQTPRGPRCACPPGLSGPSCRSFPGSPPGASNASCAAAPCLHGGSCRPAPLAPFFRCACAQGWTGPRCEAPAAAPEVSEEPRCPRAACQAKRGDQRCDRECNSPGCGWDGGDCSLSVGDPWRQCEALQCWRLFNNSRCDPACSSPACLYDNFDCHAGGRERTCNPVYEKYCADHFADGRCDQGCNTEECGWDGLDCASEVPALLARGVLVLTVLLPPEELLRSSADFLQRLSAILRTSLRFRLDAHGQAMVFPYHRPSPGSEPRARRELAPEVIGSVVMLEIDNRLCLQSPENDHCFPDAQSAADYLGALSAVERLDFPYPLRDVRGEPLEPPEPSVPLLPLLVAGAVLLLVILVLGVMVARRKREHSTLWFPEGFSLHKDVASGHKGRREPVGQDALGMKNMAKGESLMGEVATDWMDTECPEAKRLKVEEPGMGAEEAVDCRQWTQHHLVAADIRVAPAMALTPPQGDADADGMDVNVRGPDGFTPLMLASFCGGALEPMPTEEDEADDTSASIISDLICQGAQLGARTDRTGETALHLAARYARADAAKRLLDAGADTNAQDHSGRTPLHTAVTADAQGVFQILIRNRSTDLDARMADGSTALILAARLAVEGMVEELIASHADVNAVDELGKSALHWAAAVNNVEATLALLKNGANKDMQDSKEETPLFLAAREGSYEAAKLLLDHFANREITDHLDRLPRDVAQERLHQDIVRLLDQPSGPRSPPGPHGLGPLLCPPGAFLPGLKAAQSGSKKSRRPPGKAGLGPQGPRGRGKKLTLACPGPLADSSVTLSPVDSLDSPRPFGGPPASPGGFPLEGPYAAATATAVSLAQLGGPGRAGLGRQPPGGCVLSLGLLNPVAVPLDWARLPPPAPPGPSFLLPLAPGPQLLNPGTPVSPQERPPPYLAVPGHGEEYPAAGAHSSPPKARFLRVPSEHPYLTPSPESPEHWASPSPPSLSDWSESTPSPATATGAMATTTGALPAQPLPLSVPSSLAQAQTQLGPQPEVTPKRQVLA
The nature of test [10]: probe aEGFR binding to arrayed compounds – biochemical, biotinylated probe, 635/667 nm fluorescence, primary screen (AID 1097).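 Further: probe is a biotinylated anti-EGFR antibody binding compounds printed on slides; score combines fluorescence near 667 nm and signal to noise of each spot.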 As to conditions: small-molecule microarray, higher = more signal.

Activity calls are given as the source filed them.

Turning to `COc1ccc([Si](C)(C)[C@H]2[C@H](CC(=O)N3CCC[C@H]3CO)O[C@@]3(C(=O)N(C)c4ccccc43)[C@@H]2C)cc1`, the composite z-score is 0.969 in [1]; 0.757 in test [5]; -0.0258 in test [7]; 1.85 in test [8]; 0.207 in [9]; -0.151 in test [10]. Further, the z-score was -0.42 (inactive) in test [2], -0.134 (inactive) in test [3], -0.401 (inactive) in [4] and -0.735 (inactive) in [6].

On to `COc1ccc([Si](C)(C)[C@H]2[C@H](CC(=O)N(CCO)Cc3ccccc3)O[C@@]3(C(=O)N(c4ccccc4)c4ccccc43)[C@@H]2C)cc1`, for which the composite z-score in test [1] was 1.51; in [5] it was 1.79; in test [7] it was -0.11; in [8], 1.3; in test [9], 1.11; in [10], -0.13. Further, the z-score was 1.48 (inactive) in test [2], 0.656 (inactive) in [3], 3.73 (inactive) in test [4] and -0.366 (inactive) in test [6].

As to `C=C(C(=O)CC[C@H](OC(=O)c1ccccc1-c1ccccc1C(=O)O)c1ccc(OCCO)cc1)C(C)C`, the composite z-score in [1] was 1.51; in [5], 3.04; in test [7], -0.135; in [8], 0.779; in test [9], 0.241; in [10], 0.0675. Besides, the z-score is -1.2 (inactive) in [2], -0.788 (inactive) in test [3], -1.28 (inactive) in test [4] and 0.438 (inactive) in test [6].

On to `CN(C)C(=O)[C@]1(CCS(=O)(=O)c2ccccc2)N=C(c2ccc(OCCCO)cc2)O[C@@H]1c1ccccc1CN=[N+]=[N-]`, for which the composite z-score in [1] was 1.55; in [5] it was 3.48; in test [7], -0.0079; in test [8], 0.136; in test [9], 1.09; in test [10], -0.025. Moreover, the z-score in test [2] is 0.106 (inactive); in test [3], 0.349 (inactive); in test [4] it was 2.18 (inactive); in [6] it was 0.157 (inactive).

For `CCCCC(=C=CC[C@H](O)c1ccccc1OCCO)CCO`, the composite z-score is 0.95 in test [1]; 1.04 in test [5]; -0.19 in test [7]; -0.0419 in [8]; -0.102 in [9]; -0.0664 in test [10]. Also, the z-score is 0.149 (inactive) in test [2], -0.211 (inactive) in test [3], -0.34 (inactive) in test [4] and 0.288 (inactive) in test [6].

Regarding `COC(=O)[C@]1(Cc2ccccc2N=[N+]=[N-])N=C(c2ccc(OCCCO)cc2)O[C@@H]1c1ccccc1CN=[N+]=[N-]`, the composite z-score in test [1] is 1.56; in [5], 2.25; in test [7], 0.021; in [8], 1.23; in test [9], 0.963; in test [10], 0.0258. Besides, the z-score is -0.141 (inactive) in test [2], 0.708 (inactive) in test [3], 36.8 (active) in test [4] and -0.763 (inactive) in test [6].

Turning to `CC(C)c1ccc(NN2C(C(O)C(C)c3ccccc3)C=CC3C(=O)N(c4ccccc4)C(=O)C32)cc1` (stereo not given), the composite z-score was found to be 1.57 in test [1]; 3.18 in test [5]; 0.57 in [7]; 0.272 in test [8]; 1.07 in test [9]; 0.298 in [10]. Also, the z-score in [2] was -0.202 (inactive); in test [3], 0.0423 (inactive); in test [4], 1.21 (inactive); in test [6], -1.28 (inactive).

With `COC(=O)[C@]1(Cc2ccccc2CN=[N+]=[N-])N=C(c2ccc(OCCCO)cc2)O[C@@H]1c1ccccc1N=[N+]=[N-]`, the composite z-score was 0.907 in test [1]; 1.22 in test [5]; 0.0269 in [7]; 0.398 in [8]; -0.122 in [9]; -0.297 in test [10]. In addition, the z-score is -0.267 (inactive) in test [2], -1.58 (inactive) in [3], 36.1 (active) in test [4] and 1.08 (inactive) in test [6].

Turning to `C=CC[C@]12N=C(c3ccc(OCCCO)cc3)O[C@H]1c1ccccc1N(CCC)C2=O`, the composite z-score in test [1] is 1.55; in test [5], 2.96; in test [7], 0.15; in test [8], 1.2; in test [9], 1.11; in test [10] it was 0.198. The z-score in test [2] was -1.42 (inactive); in [3] it was -2.04 (inactive); in test [4] it was -1.06 (inactive); in [6], 0.544 (inactive).

`CC(C)C[C@@H]1NC(=O)[C@@H]2C[C@H](C(=O)NCCCCCNC(=O)CS)[C@H](c3ccc(O)cc3)N2C1=O`: the composite z-score in test [1] was 1.16; in [5], 2.21; in test [7], -0.0437; in test [8], 0.73; in test [9] it was 0.313; in [10] it was -0.0493. Moreover, the z-score is -2.18 (inactive) in test [2], 0.0046 (inactive) in [3], -1.65 (inactive) in [4] and 1.52 (inactive) in test [6].

`COC(=O)Cn1c(C(=O)N(C)C)cc2c1C[C@H]1CN(C(=O)c3ccccc3)[C@@](Cc3ccccc3)(C(=O)OC)[C@@H]21`: the composite z-score is -0.858 in test [1]; 1.36 in [5]; 0.0022 in test [7]; 0.449 in test [8]; 0.0571 in test [9]; 0.25 in [10]. Also, the z-score in [2] is -0.561 (inactive); in test [3], -0.103 (inactive); in test [4] it was -0.207 (inactive); in test [6], -0.537 (inactive).

On to `CC1CC/C=C\[C@H]2OC34C=CCN(C(C)C)C(=O)[C@H]3N(C(C)CO)C(=O)[C@@H]4C2C(=O)O1` (stereo not given in full), for which the composite z-score in test [1] was 0.216; in test [5] it was 0.476; in test [7] it was -0.172; in [8], 0.202; in test [9], 0.41; in test [10] it was -0.158. For the same compound, the z-score is 0.0052 (inactive) in test [2], 0.285 (inactive) in [3], -0.448 (inactive) in test [4] and 1.62 (inactive) in test [6].

Turning to `COCCCNC(=O)[C@]1(Cc2ccccc2N=[N+]=[N-])N=C(c2ccc(OCCCO)cc2)O[C@@H]1c1ccccc1`, the composite z-score in test [1] is 1.46; in test [5], 3.23; in test [7], 0.692; in test [8], -0.0042; in [9] it was 0.901; in [10], 0.377. The z-score is -1.51 (inactive) in test [2], -0.982 (inactive) in [3], 2.48 (inactive) in test [4] and 1.1 (inactive) in test [6].

Consider `CCCN1C(=O)[C@@]2(c3ccc([N+](=O)[O-])cc3)CC(=O)N(C3CCCCC3)[C@@H]2c2ccc(CO)cc21`, for which the composite z-score was 0.254 in [1]; -0.298 in test [5]; 0.198 in [7]; 0.73 in test [8]; -0.327 in test [9]; 0.0785 in test [10]. Further, the z-score in test [2] is -0.383 (inactive); in test [3], 1.29 (inactive); in test [4], -0.117 (inactive); in test [6] it was -0.0384 (inactive).
